Reference: the supplement of paper PMC11732987, “Enantioselective OTUD7B fragment discovery through chemoproteomics screening and high-throughput optimisation” (Communications Chemistry, 2025)

Key:
Assay in all cases: log2 ratio of Biotin-Ahx-Ub-VS probe labelling (fragment/DMSO); higher = less target engagement (more negative = stronger competition), active = hit call of the paper (q ≤ 0.05, log2 ratio ≤ -1)
Conditions in all cases: compound concentration: 200 uM; treatment time: 3 h
OTUD6B = molecular target: T1, OTUD6B (UniProt Q8N6M0)
T1 sequence (whole entry): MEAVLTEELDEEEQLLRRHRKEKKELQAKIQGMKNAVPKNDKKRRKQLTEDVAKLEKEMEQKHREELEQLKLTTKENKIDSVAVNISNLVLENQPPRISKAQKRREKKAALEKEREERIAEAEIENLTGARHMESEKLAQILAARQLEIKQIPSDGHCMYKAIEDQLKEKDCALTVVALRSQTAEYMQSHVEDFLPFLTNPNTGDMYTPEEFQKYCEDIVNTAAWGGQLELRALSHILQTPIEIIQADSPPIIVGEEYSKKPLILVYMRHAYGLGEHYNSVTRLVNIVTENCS
Summary of the method: (§1)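 Triplicate samples of HEK293T lysate, 495 µg each, received fragment at 200 µM or vehicle for 3 h, followed by Biotin-Ahx-Ub-VS (0.5 µM final) for 1 h. After NeutrAvidin enrichment of labelled DUBs and LysC/trypsin digestion, peptides were run by diaPASEF LC-MS/MS. The values are average log2 fragment/vehicle ratios from global-median-normalised Spectronaut label-free quantities, tested by unpaired t-test on proteins having ≥2 unique peptides.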

OTUD7B = molecular target: T2, OTUD7B (UniProt Q6GQQ9)
T2 sequence (whole entry): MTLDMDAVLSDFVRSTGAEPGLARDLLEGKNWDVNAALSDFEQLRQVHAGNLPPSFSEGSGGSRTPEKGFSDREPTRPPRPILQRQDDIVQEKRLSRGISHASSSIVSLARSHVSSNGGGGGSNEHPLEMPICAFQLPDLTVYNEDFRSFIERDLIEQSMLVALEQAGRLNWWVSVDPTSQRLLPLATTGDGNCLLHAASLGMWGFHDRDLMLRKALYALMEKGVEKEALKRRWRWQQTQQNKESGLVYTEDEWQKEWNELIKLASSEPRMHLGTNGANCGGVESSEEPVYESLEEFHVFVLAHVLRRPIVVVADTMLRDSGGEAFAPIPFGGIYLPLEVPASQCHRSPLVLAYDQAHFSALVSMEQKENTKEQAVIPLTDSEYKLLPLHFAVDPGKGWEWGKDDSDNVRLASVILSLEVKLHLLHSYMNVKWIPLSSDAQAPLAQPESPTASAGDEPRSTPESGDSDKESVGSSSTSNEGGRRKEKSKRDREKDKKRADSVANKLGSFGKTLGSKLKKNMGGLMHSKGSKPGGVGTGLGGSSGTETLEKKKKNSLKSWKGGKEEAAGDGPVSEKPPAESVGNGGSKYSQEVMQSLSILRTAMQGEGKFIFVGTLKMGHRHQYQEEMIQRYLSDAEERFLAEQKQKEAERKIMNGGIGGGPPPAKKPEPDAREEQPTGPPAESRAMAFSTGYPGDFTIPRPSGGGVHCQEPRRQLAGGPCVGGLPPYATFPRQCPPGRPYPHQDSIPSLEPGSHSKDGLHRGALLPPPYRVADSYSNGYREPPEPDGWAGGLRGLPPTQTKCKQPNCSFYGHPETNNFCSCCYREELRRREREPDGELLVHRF
Summary of the method: as §1

PRPF8 = PRPF8 (UniProt Q6P2Q9)
Summary of the method: as §1

PSMD7 = molecular target: T3, PSMD7 (UniProt P51665)
T3 sequence (whole entry): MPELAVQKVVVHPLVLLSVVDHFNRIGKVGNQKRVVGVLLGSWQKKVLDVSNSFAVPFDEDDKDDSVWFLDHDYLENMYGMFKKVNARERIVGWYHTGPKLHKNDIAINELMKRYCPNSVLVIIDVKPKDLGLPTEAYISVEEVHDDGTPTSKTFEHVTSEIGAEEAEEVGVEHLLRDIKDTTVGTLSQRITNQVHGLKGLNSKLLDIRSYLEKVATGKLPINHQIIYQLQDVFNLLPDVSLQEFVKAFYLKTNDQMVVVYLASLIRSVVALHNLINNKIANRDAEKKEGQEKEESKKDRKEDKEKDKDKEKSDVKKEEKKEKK
Summary of the method: as §1

UCHL1 = UCHL1 (UniProt P09936)
UCHL1, sequence (P09936 whole entry, looked up): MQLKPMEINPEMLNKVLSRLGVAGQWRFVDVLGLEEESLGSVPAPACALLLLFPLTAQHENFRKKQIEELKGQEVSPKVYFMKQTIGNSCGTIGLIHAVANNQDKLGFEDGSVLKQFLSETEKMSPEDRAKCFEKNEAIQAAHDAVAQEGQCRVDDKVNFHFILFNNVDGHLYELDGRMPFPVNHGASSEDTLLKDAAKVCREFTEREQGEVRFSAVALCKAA
Summary of the method: as §1

UCHL3 = molecular target: T4, UCHL3 (UniProt P15374)
T4 sequence (whole entry): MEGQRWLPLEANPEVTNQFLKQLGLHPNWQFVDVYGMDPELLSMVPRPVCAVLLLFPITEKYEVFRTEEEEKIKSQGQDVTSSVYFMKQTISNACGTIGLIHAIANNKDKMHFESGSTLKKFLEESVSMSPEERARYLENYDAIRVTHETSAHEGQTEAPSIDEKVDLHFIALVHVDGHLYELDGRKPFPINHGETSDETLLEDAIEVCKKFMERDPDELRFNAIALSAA
Summary of the method: as §1

UCHL5 = molecular target: T5, UCHL5 (UniProt Q9Y5K5)
T5 sequence (whole entry): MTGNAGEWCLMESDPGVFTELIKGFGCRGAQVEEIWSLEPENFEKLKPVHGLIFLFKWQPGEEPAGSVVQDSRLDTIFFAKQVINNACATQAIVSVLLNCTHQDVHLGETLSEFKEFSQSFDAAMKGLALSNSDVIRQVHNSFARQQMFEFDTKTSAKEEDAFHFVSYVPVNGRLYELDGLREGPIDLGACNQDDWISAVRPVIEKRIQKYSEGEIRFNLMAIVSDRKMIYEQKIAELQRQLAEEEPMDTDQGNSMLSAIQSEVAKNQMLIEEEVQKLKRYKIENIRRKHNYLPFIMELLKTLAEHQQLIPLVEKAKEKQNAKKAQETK
Summary of the method: as §1

USP10 = USP10 (UniProt Q14694)
USP10, sequence (Q14694 whole entry): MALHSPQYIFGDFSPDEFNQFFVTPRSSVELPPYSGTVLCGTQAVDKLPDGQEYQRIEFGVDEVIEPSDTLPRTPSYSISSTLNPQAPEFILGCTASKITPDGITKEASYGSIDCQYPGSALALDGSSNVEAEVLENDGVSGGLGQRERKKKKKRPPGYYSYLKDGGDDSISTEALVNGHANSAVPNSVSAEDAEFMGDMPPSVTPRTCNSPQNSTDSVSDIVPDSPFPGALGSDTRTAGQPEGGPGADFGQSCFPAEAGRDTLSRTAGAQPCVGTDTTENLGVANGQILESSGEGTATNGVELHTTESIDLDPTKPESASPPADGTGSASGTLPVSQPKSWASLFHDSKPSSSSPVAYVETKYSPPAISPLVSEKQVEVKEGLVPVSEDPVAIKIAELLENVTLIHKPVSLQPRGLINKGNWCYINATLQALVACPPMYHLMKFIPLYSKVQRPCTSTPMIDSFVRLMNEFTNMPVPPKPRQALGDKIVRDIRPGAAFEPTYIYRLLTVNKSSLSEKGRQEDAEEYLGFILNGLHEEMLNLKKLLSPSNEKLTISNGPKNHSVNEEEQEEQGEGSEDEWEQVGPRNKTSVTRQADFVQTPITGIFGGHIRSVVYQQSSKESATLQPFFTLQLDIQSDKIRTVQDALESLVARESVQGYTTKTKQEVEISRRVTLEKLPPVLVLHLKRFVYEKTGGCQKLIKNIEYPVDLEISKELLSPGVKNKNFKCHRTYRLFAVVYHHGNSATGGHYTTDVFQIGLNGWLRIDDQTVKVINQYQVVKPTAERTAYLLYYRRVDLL
Summary of the method: as §1

USP15 = molecular target: T6, USP15 (UniProt Q9Y4E8)
T6 sequence (whole entry): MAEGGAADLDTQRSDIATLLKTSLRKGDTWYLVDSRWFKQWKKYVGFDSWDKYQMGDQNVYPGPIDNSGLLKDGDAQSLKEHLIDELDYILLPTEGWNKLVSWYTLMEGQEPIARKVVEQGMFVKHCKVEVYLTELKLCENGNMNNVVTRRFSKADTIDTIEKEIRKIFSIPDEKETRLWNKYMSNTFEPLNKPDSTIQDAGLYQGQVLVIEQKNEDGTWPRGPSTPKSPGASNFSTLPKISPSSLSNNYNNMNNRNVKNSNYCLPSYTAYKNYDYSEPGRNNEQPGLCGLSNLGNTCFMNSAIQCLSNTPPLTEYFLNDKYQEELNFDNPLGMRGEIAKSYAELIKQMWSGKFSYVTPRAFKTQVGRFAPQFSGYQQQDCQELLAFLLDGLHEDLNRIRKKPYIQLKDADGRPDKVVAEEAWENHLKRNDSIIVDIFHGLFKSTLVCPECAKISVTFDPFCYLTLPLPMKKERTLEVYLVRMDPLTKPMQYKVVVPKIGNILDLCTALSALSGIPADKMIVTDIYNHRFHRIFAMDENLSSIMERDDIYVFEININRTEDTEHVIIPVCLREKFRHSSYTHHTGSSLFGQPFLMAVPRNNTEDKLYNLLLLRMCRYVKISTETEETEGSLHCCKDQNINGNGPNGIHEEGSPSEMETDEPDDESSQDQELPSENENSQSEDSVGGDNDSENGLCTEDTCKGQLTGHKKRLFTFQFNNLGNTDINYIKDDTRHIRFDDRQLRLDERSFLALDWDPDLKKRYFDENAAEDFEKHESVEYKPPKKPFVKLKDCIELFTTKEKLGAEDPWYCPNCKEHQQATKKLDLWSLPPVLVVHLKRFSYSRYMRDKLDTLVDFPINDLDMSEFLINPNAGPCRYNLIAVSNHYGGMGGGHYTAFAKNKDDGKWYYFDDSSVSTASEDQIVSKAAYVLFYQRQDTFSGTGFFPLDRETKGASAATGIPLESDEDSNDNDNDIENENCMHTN
Summary of the method: as §1

USP16 = USP16 (UniProt Q9Y5T5)
USP16, sequence (Q9Y5T5 whole entry, looked up): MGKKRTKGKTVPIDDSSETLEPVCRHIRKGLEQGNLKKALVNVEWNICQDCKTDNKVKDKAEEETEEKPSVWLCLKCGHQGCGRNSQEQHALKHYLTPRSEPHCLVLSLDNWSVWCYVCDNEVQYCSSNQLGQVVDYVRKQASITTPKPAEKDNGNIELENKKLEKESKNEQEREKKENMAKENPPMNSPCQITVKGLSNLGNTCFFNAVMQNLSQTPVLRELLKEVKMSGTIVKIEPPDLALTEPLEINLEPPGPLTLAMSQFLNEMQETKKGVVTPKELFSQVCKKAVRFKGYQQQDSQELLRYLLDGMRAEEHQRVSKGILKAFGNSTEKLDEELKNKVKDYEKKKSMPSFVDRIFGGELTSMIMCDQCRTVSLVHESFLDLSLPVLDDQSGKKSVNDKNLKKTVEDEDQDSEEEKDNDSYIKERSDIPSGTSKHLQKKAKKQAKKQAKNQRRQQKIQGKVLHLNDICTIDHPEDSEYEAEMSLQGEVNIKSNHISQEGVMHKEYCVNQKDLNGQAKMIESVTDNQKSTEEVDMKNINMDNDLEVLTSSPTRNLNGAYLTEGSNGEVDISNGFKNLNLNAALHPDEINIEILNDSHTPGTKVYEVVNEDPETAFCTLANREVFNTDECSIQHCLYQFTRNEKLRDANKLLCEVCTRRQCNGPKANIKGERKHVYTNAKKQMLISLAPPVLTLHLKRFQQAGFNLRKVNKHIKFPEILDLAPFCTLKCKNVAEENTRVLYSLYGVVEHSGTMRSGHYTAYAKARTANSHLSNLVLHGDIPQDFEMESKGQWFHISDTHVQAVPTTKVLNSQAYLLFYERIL
Summary of the method: as §1

Measured: log2 ratio of Biotin-Ahx-Ub-VS probe labelling

CCN1C(=O)C2CN(C(=O)CCl)CCN2C1=O (stereo not given)
inactive: OTUD6B -0.0446 | OTUD7B -0.649 | PRPF8 0.0726 | PSMD7 0.0575 | UCHL3 0.629 | UCHL5 -0.0935 | USP10 -0.0852 | USP15 -0.265 | USP16 -0.656
active: UCHL1 -1.56
